Results on six compounds are retold here after PubChem BioAssay (NCATS).

In test [1] the target is Lysosomal acid glucosylceramidase (Homo sapiens) (UniProt P04062). Kind of test: Glucocerebrosidase-p2 (AID 348; in the data active = potency below about 10 µM; also: potency is read from the fitted curve at half-maximal effect). The conditions noted are these: purified GBA, blue fluorogenic substrate, 40 min. A digest of the protocol: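 Normal human glucocerebrosidase (0.2 nM) with blue fluorogenic substrate (80 uM final) in citrate/phosphate pH 5.9 with 10mM sodium taurocholate, 0.01% tween-20; 40 min RT, NaOH/glycine stop; fluorescence Ex 365/Em 440; AC50 from a titration from 0.6 nM upwards.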
Sequence of Lysosomal acid glucosylceramidase (Homo sapiens) (P04062 whole entry, looked up): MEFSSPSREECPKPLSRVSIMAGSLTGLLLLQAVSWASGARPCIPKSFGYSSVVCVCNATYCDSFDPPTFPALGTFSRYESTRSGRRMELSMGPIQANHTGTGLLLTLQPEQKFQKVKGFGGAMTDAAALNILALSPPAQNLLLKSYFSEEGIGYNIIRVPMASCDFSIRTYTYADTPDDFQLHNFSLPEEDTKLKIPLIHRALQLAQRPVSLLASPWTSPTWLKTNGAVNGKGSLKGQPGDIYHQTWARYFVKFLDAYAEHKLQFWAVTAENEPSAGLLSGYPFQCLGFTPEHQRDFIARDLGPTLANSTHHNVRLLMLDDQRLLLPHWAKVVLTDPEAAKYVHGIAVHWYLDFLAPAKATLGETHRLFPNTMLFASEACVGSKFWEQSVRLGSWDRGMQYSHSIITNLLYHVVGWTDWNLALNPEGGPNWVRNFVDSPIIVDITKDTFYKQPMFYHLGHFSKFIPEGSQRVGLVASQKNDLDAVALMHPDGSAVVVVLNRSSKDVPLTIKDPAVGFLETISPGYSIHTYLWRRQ

In test [2] the target is Cytochrome P450 1A2 (Homo sapiens) (UniProt P05177). Kind of test: p450-cyp1a2 (AID 410; calls by dose curve; also: potency is read from the fitted curve at half-maximal effect). The conditions noted are these: recombinant CYP1A2, luciferin-ME demethylation, luminescence; series mostly up to 57 µM. A digest of the protocol:
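O-Demethylation of luciferin 6' methyl ether by human CYP1A2 is monitored as luciferase luminescence. Substrate sits at Km (100uM); enzyme is 20nM. Values are scaled to 57 uM furafylline as maximal inhibition.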

Test [3] in a line: NFAT Signaling Pathway (AID 444; active = well fitted curve in either direction with a large enough effect, not every such curve was filed as active;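 also: carbachol stimulus at about its EC50 of 1 µM final; % is scaled to controls: 0 for no effect and ±100 for the full control effect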). Particulars: Jurkat NFAT-bla M1, carbachol, beta-lactamase ratio, 5 h; at 7.69 µM (top of the series) unless noted. A digest of the protocol:
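Read-out: CCF4 FRET ratio (460 nm/530 nm) after 1 h RT dye loading, used for %activity and AC50 from titration series. Cells: Jurkat NFAT-β-lactamase/M1 line, treated with compound plus 1 uM carbachol for 5 h, 37 °C.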

A short description of test [4]: Stat Signaling Pathway (AID 446; active = well fitted curve in either direction with a large enough effect, not every such curve was filed as active;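 also: ME-180 cervical cancer cells given 40 pM IL-6 alongside compound; SIE-controlled beta-lactamase reporter measured as 460/530 nm FRET emission ratio; % is scaled to controls: 0 for no effect and ±100 for the full control effect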). Particulars: ME-180 SIE beta-lactamase reporter, IL-6 stimulated, 5 h; at 7.69 µM (top of the series) unless noted. A digest of the protocol: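 Overnight-plated ME-180 cells bearing a STAT Inducible Element beta-lactamase reporter; 5 h co-exposure to compound and 40 pM IL-6; values normalized to 300 pM IL-6 and 125 nM JAK inhibitor controls.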

Test [5] has as its target Glucocorticoid receptor (Homo sapiens) (UniProt P04150). Kind of test: GR-GFP Redistribution (AID 450;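 active = compounds whose dose series gives a full or clear partial fitted curve of increased nuclear translocation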; also: potency is read from the fitted curve at half-maximal effect). The conditions noted are these: U2OS GR-GFP nuclear translocation, laser cytometry, 2 h.
Test [6] has the same target. Kind of test: GR-EFC Redistribution (AID 451; calls by dose curve; also: potency is read from the fitted curve at half-maximal effect). Particulars: CHO-K1 GR-EFC translocation, beta-gal luminescence, 2 h. A digest of the protocol: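 Translocation of GR-ED fusion to nuclear EA restores b-gal, read by luminescence after 1 h room-temperature detection. Engineered CHO-K1 biosensor cells, 1,000/well, exposed 2 h at 37 C to titrations up to 46 uM final.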
The target in test [7] is Mitogen-activated protein kinase 10 (Mus musculus) (UniProt Q61831). Kind of test: JNK3 AlphaScreen Assay (AID 530; active = well fitted curve in either direction with a large enough effect, not every such curve was filed as active;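 also: kinase came from lysate of stimulated human HepG2 cells; signal reports phosphorylation of biotinylated GST-cJun 1-79 at Ser73 with 10 µM ATP; % is scaled to controls: 0 for no effect and ±100 for the full control effect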). Particulars: JNK3 lysate, c-Jun phosphorylation; series mostly up to 57.1 µM. A digest of the protocol: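 qHTS titrations with 15 min compound pre-incubation before adding ATP (10 uM final). Read-out: AlphaScreen of Ser73-phosphorylated biotin-GST-cJun using HepG2 lysate JNK3 activated by IL-1β and TNFα.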
(In general: Alpha assays give light when donor and acceptor beads are brought close together.)

A short description of test [8]: qHTS Assay for Lipid Storage Modulators (AID 1519; calls by dose curve). Particulars: Drosophila S3 cells, BODIPY lipid droplet/cell ratio, laser cytometry, cells loaded with oleic acid; for activity change, negative = inhibition: at 57.5 µM (top of the series). A digest of the protocol: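 Cells seeded at 5,000 per well were treated with compounds over a concentration series and loaded with oleic acid (400 uM, as added). Lipid droplet fluorescence (488 nm excitation, 500-530 nm channel) was read by laser-scanning cytometry and normalized to 20 uM Triacsin C.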
(In general: In qHTS, concentration-response curves come from the screen itself.)

For test [9], the target named is Dual specificity protein kinase CLK4 (Homo sapiens) (UniProt Q9HAZ1). Kind of test: qHTS Assay for Inhibitors of CDC-like Kinase 4 (Kinase-Glo Assay) (AID 1770). Also: nearly all actives have a fitted effect of over 65% in size. Also: potency is read from the fitted curve at half-maximal effect. Particulars: recombinant Clk4, Kinase-Glo ATP depletion luminescence; series mostly up to 66.7 µM. A digest of the protocol:
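Inhibition was judged from remaining ATP, measured by Ultra-Glo luciferase bioluminescence after Clk4 (25 nM) had acted on RS peptide at 1 uM ATP for 4.5 hours, room temperature.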

Test [10] shares this target. Kind of test: qHTS Assay for Inhibitors of CDC-like Kinase 4 (ADP-Glo Assay) (AID 1771). Also: nearly all actives have a fitted effect of over 70% in size. Also: potency is read from the fitted curve at half-maximal effect. Particulars: recombinant CLK4, ADP-Glo luminescence; series mostly up to 80 µM. A digest of the protocol: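 Compounds are pin-transferred onto substrate mix (100 uM RS peptide, 1 uM ATP), then 25 nM Clk4 is added. After 1 hr at room temperature, ADP-Glo reagent runs 45 min, detection reagent 30 min, then luminescence is read.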

Test [11] has the same target. Kind of test: qHTS Assay for Inhibitors of CDC-like Kinase 4 (ADP-FP Assay) (AID 1795). Also: nearly all actives have a fitted effect of over 60% in size. Also: potency is read from the fitted curve at half-maximal effect. The conditions noted are these: Transcreener ADP fluorescence polarization; series mostly up to 50 µM. A digest of the protocol: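 Inhibition of ADP formation by 6.25 nM Clk4 is measured using 1 uM ATP and 100 uM RS repeat peptide over one hour. Produced ADP displaces a fluorescent tracer from antibody, lowering polarization.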

For test [12], the target named is Ubiquitin carboxyl-terminal hydrolase 1 (Homo sapiens) (UniProt O94782). Kind of test: Inhibitors of USP1/UAF1: Pilot qHTS (AID 504865).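 Also: rhodamine fluorescence freed from ubiquitin-rhodamine substrate followed over time; top concentration of the series differs between compounds; % is scaled to controls: 0 for no effect and ±100 for the full control effect; nearly all actives have a fitted effect of over 35% in size.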 The conditions noted are these: purified USP1/UAF1, Ub-rhodamine cleavage fluorescence; series mostly up to 54.9 µM. A digest of the protocol: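 Kinetic fluorescence assay: 1nM USP1/UAF1, 15 min compound preincubation, then 150nM Ub-Rho; 480/540 nm.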
Sequence of Ubiquitin carboxyl-terminal hydrolase 1 (Homo sapiens) (O94782 whole entry, looked up): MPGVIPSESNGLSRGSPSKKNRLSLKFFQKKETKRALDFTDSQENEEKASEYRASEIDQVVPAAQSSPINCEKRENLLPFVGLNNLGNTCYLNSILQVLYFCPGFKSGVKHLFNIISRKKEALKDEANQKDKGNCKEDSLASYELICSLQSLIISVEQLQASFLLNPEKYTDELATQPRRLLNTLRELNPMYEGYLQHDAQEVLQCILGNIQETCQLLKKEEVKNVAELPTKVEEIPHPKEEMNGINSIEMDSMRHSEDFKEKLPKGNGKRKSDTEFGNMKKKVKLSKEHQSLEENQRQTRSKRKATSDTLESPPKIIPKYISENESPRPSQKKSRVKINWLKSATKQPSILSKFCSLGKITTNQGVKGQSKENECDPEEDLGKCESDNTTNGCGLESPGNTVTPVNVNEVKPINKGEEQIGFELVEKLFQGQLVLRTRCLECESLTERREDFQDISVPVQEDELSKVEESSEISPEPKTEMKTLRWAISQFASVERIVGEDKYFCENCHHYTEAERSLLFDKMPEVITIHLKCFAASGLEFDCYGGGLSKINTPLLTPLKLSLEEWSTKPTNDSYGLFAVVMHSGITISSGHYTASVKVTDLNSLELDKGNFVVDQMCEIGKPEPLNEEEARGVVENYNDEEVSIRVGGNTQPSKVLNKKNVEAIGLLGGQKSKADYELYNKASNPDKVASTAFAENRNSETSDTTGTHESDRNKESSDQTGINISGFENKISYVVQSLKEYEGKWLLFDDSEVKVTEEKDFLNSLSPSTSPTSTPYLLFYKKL

Test [13] concerns the target Cytochrome P450 3A4 (Homo sapiens) (UniProt P08684). Kind of test: qHTS Assay for Activators of Cytochrome P450 3A4 (AID 885). Also: nearly all actives have a fitted effect of over 65% in size. Particulars: recombinant CYP3A4, Luciferin-PPXE luminescence, 60 min; series mostly up to 57.1 µM. A digest of the protocol:
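Using 20nM recombinant human CYP3A4 in potassium phosphate (200mM), substrate Luciferin-PPXE at 25uM, luminescent luciferin detection followed a 60-min RT NADPH reaction; data scaled to 57 uM ketoconazole.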

Test [14] is described as follows: AP1 Signaling Pathway (AID 357; active = well fitted curve in either direction with a large enough effect, not every such curve was filed as active;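 also: ME-180 reporter cells stimulated with EGF at its EC50 level; % is scaled to controls: 0 for no effect and ±100 for the full control effect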). Particulars: ME-180 AP-1-bla reporter, EGF-induced, beta-lactamase ratio, 5 h; at 7.69 µM (top of the series) unless noted. A digest of the protocol: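 Titration-series screen for positive or negative modulators of EC50 EGF-induced signaling in ME-180 cells carrying an AP-1-driven beta-lactamase reporter. After 5 hours at 37 degrees Celsius, CCF4 460nm/530nm emission ratio gave %Activity; AC50 values derived.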

For test [15], the target named is 3',5'-cyclic-AMP phosphodiesterase 4B (Homo sapiens) (UniProt Q07343). Kind of test: qHTS Assay for Inhibitors of PDE-IV (AID 607; active = well fitted activation curve with a large enough effect in the main read-out, with a control signal flat, not every such curve was filed as active; also: % of control where 0% means no effect). The conditions noted are these: HEK293 ACTOne CNG channel cells, membrane potential fluorescence; series mostly up to 22.9 µM. A digest of the protocol:
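Live HEK293 cells with a modified cyclic nucleotide-gated (CNG) channel report intracellular cAMP via membrane-potential dye fluorescence (ex 535/em 590 nm). Endogenous PDE-IV was targeted. Compounds were tested at up to 22.9 uM final; RO 20-1724 100 uM served as control.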

Test [16] in a line: qHTS Assay for Identification of Small Molecule Agonists for Hypoxia Response Element Signaling Pathway (AID 914; active = well fitted activation curve with a large enough effect in the signal ratio, with a control signal flat, not every such curve was filed as active; the % refers to the signal ratio; also: potency is read from the fitted curve at half-maximal effect). The conditions noted are these: ME-180 (cervical carcinoma) HRE-bla reporter, beta-lactamase ratio, CoCl2, 17 h; activation: stronger effect = higher value. A digest of the protocol:
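Compounds in a titration series were added to ME-180 reporter cells alongside an EC50 level of CoCl2. After 17 hours, beta-lactamase activity was read as the 460nm/530nm emission ratio of CCF4, giving AC50 values.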

Where [17] appears, read: measured here: cell count channel max response.
Where [18] appears, read: measured here: lipid channel max response.

Each structure is given as a SMILES string. Results filed as inconclusive are left out. Calls of active or inactive are those of the source. Unless noted, calls follow the shape of the dose curve; as a rule, active = well fitted curve in the direction sought with a large enough effect; inconclusive = small, poorly fitted or top-dose-only effect, or another doubt; inactive = no such curve, though single readings can be large; an effect the other way counts as inactive or inconclusive. A value given as a limit tells only on which side of the number the result lay.

Sequence of Cytochrome P450 1A2 (Homo sapiens) (P05177 whole entry, looked up): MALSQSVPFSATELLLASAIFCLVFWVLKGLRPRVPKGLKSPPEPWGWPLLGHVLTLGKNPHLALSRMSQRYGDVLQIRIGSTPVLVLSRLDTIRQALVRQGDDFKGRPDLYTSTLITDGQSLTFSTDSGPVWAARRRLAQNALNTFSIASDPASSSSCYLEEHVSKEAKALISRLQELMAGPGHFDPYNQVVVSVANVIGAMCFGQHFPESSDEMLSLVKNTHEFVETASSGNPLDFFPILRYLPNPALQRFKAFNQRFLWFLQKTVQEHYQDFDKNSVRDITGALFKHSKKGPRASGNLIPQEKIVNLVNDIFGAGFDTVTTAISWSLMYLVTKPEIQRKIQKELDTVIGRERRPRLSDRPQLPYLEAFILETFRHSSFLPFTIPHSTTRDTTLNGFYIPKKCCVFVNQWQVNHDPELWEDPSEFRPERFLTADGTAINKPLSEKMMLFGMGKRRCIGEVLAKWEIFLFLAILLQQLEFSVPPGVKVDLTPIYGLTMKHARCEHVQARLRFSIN
Sequence of Cytochrome P450 3A4 (Homo sapiens) (P08684 whole entry, looked up): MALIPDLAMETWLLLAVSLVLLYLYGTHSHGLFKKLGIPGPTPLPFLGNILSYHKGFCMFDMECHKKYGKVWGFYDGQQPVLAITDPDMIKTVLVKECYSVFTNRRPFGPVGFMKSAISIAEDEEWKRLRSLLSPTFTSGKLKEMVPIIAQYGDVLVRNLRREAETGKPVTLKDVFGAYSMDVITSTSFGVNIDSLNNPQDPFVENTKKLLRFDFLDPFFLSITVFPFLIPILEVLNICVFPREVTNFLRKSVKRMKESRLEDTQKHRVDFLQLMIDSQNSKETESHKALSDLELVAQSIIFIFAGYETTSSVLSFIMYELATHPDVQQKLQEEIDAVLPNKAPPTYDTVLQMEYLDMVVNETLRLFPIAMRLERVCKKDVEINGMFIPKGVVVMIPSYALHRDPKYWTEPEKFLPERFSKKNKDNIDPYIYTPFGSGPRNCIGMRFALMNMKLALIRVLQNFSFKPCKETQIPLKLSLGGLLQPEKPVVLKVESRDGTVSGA
Sequence of Dual specificity protein kinase CLK4 (Homo sapiens) (Q9HAZ1 whole entry, looked up): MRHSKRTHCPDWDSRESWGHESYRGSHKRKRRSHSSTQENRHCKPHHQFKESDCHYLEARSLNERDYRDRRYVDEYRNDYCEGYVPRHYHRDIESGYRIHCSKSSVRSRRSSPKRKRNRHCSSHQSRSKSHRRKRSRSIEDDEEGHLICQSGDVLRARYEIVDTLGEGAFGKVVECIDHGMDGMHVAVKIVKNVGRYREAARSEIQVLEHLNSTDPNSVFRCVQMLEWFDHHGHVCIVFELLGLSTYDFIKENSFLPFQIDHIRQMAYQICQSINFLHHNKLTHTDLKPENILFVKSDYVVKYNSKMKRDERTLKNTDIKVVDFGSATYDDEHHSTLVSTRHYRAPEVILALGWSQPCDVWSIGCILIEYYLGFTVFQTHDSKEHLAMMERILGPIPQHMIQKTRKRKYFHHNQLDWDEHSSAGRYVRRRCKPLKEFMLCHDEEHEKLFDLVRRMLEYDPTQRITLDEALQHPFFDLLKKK
Sequence of Glucocorticoid receptor (Homo sapiens) (P04150 whole entry, looked up, the tested form may be a part): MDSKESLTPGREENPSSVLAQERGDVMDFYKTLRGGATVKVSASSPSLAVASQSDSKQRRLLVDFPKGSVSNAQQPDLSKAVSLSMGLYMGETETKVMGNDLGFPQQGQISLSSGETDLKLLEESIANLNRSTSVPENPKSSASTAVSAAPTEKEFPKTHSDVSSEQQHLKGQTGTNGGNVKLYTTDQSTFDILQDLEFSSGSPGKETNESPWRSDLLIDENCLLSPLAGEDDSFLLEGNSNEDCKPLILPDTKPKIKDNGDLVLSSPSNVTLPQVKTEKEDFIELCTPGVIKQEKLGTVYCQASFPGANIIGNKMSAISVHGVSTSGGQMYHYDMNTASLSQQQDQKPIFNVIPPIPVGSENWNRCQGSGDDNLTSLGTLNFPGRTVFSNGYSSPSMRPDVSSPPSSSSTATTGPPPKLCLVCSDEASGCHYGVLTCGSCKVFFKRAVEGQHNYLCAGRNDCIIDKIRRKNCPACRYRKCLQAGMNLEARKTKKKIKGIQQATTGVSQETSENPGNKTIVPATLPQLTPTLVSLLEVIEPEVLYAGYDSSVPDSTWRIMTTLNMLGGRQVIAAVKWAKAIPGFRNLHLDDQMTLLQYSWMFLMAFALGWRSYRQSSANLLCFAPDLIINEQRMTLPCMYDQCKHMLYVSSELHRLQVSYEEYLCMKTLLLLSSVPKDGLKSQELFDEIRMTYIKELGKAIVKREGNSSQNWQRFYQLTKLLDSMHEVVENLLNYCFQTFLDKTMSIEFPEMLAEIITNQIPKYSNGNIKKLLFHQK
Sequence of 3',5'-cyclic-AMP phosphodiesterase 4B (Homo sapiens) (Q07343 whole entry, looked up): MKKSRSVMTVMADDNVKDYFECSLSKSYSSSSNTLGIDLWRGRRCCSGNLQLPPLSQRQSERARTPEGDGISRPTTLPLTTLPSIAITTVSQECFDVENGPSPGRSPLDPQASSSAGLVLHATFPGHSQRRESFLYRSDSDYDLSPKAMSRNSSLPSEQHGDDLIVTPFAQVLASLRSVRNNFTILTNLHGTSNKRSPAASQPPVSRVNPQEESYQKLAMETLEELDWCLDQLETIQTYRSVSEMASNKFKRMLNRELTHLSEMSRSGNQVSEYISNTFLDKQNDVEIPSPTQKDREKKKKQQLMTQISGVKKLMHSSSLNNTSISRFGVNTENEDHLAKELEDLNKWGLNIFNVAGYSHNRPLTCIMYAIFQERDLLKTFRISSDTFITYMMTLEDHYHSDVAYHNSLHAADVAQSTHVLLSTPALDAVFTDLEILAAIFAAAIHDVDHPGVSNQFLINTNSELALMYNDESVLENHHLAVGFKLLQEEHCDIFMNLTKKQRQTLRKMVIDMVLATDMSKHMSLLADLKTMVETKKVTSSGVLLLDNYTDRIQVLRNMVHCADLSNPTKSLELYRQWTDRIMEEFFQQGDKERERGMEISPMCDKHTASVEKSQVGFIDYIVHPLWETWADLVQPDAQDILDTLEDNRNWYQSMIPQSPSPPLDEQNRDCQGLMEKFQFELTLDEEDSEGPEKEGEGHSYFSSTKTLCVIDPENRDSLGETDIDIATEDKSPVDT

With `COCCn1c(=O)c(-c2ccccc2)nc2cnc(Nc3cccc(OC)c3)nc21`, the Potency was > 11.4 µM (inactive) in test [1], 3.98 µM (active) in [2], > 9.22 µM (inactive) in test [5] and > 46 µM (inactive) in test [6]. The results for the activity change, negative = inhibition in [3] and in test [8] were -5.93% (inactive) and 1.38% (inactive), respectively. The activity, negative = inhibition in [4] was -18.3% (inactive). Further, the Potency entry in [7], in test [9], in test [10], in test [11] and in [12] was “inactive” each time. In addition, the max response is -0.938% in [8] (setting [17]) and 0.127% in test [8] (setting [18]).
As for `CN1CCN(c2ncnc3ccc(-c4cccc(NS(C)(=O)=O)c4)cc23)CC1`, the Potency in test [1] was > 11.4 µM (inactive); in test [2], 25.1 µM (active); in test [5], > 46 µM (inactive); in test [6], > 46 µM (inactive); in test [9], 6.31 µM (active); in [10], 7.94 µM (active). In test [11], the Potency was 10 µM (active). The activity, negative = inhibition in [4] is -16.1% (inactive). Also, the Potency result in test [7], in test [13] and in test [12] was “inactive” in each case. The activity change, negative = inhibition in [8] was -4.99% (inactive). Besides, the max response in test [8] (setting [17]) is -11.5%; in [8] (setting [18]) it was -16%.
For `COCCn1c(=O)c(-c2ccccc2)nc2cnc(N(C)C)nc21`, the Potency was > 11.4 µM (inactive) in test [1], 3.16 µM (active) in test [2], > 9.22 µM (inactive) in test [5] and > 46 µM (inactive) in test [6]. Besides, the values for the activity change, negative = inhibition in [14], in test [3] and in test [8] were -2% (inactive), 10.9% (inactive) and 6.53% (inactive), respectively. For the same compound, the Potency entry in test [13], in [9], in test [10], in test [11] and in test [12] was “inactive” throughout. Also, the max response stood at 12.4% in test [8] (setting [17]) and 13.8% in test [8] (setting [18]).
On to `CN1CCN(c2ncnc3ccc(-c4ccoc4)cc23)CC1`, for which the Potency in [1] was > 11.4 µM (inactive); in test [5], > 46 µM (inactive); in test [6], > 46 µM (inactive); in test [9], 0.631 µM (active); in test [10], 0.794 µM (active); in [11] it was 0.447 µM (active). Moreover, the activity change, negative = inhibition in test [14] was -22.9% (inactive); in test [3], -23.1% (inactive); in test [8], 2.55% (inactive). Further, in test [4], the activity, negative = inhibition is -0.925% (inactive). In addition, the Potency entry in test [7] and in [12] was “inactive” each time. The max response was 12.5% in test [8] (setting [17]) and 2.82% in [8] (setting [18]).
On to `O=c1c(-c2ccc(F)cc2)nc2cnc(N3CCNCC3)nc2n1Cc1cccs1`, for which the Potency in test [1] is > 11.4 µM (inactive); in test [2], 10 µM (active); in test [5], > 9.22 µM (inactive); in test [6], > 46 µM (inactive); in test [16] it was 2.51 µM (active). Moreover, the activity change, negative = inhibition is 200% [activator] (active) in test [3] and 1.91% (inactive) in test [8]. In addition, the Potency result in test [15], in test [13], in [9], in test [10], in test [11] and in [12] was “inactive” in each case. In addition, the max response stood at 8.56% in test [8] (setting [17]) and 9.26% in test [8] (setting [18]).
For `Cc1nc2cnc(N3CCN(C)CC3)nc2n(C2CC2)c1=O`, the Potency is > 11.4 µM (inactive) in [1], > 9.22 µM (inactive) in test [5] and > 46 µM (inactive) in test [6]. In addition, the results for the activity change, negative = inhibition in [14], in [3] and in [8] were -13.1% (inactive), -3.47% (inactive) and 3.22% (inactive), respectively. For the same compound, the activity, negative = inhibition in test [4] was -9.11% (inactive). For the same compound, the Potency result in test [7], in test [9], in [10], in test [11] and in [12] was “inactive” in each case. In addition, the max response worked out at 14.4% in test [8] (setting [17]) and 16.3% in test [8] (setting [18]).
